From PubChem BioAssay (NCI)
This is part of a sample that, as a whole, favours compounds with a hit. Of some 83,000 tested, about 20% had one in any assay.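 Percent growth is the endpoint: 0 to 100 indicates growth inhibition (40 means 60% inhibition), 0 means no net growth, and negative values indicate cell death.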 Unmarked numbers belong to inactive results. Active and inactive are the calls of the source. Rule for the calls: active = growth percent below 10; inactive = the rest.

Columns and labels:
Assay in all cases: NCI-60 one-dose screen, 48 h (100 = growth as untreated, 0 = no growth, -100 = all killed)
Details in all cases: 10 µM unless noted
[1] = system: EKVX NSCLC
[2] = system: SN12C renal
[3] = system: UO-31 renal
[4] = system: TK-10 renal
[5] = system: ACHN renal
[6] = system: CAKI-1 renal
[7] = system: A498 renal
[8] = system: CCRF-CEM leukemia
[9] = system: MOLT-4 leukemia

SMILES	growth [1]	growth [2]	growth [3]	growth [4]	growth [5]	growth [6]	growth [7]	growth [8]	growth [9]
COc1cc(Nc2ncc(F)c(Nc3ccc4c(n3)NC(=O)C(C)(C)O4)n2)cc(OC)c1OC	52.4%	36.6%	2.95% (active)	27.2%	5.32% (active)	9.51% (active)	-43.9% (active)	61%	52.4%
C/C=C/C=N/NC(=S)Nc1ccccc1	101%	89.3%	72.6%	112%	99.2%	92.1%	120%	91.8%	99.2%
c1cc(OCCN2CCCCC2)cc(-c2n[nH]c3ccc(-c4ncn[nH]4)cc23)c1	76.7%	68.2%	25.1%	74.5%	62.7%	26.6%	71%	84.9%	27%
Cc1c(Cn2c(C)nc3c(C(=O)O)cc(N4CCOCC4)cc32)cccc1C(F)(F)F	101%	95.7%	47%	84.1%	77.1%	91.7%	-17% (active)	79.6%	60.2%
COc1ccc(-c2cc3c(C)nc(N)nc3n(C3CCC(OCCO)CC3)c2=O)cn1 (stereo not given)	-4.74% (active)	7.14% (active)	-33.8% (active)	-43.4% (active)	-10.3% (active)	-43.4% (active)	-55.8% (active)	14.6%	8.49% (active)
COc1ccc(Nc2ncccc2NC(=O)c2cn(Cc3cccc(Oc4ccccc4)c3)nn2)cc1	86.6%	92.3%	63.7%	99.6%	99.5%	87.3%	81.5%	91.4%	65.3%
Cc1cc(C)n(CC(=O)Nc2ccc(-c3nc4ccccc4s3)cc2)n1	108%	102%	83.8%	106%	114%	102%	94.6%	98.5%	84%
Cc1cc(Nc2cc(N3CCN(C)CC3)nc(/C=C/c3ccccc3)n2)n[nH]1	36.1%	11.7%	-53.8% (active)	-0.298% (active)	0.23% (active)	-45.3% (active)	-86.7% (active)	13.8%	-5.35% (active)
CNS(=O)(=O)Nc1nccc(Cc2c(C)c3ccc(Oc4ncccn4)cc3oc2=O)c1F	55%	73.1%	53.8%	34.1%	56.8%	44.7%	-17.2% (active)	84.4%	76.2%
CC(C)(C)c1cnc(CSc2cnc(NC(=O)C3CCNCC3)s2)o1	22.7%	11.8%	-4.7% (active)	5.16% (active)	9.41% (active)	16.5%	-31.7% (active)	7.55% (active)	0.905% (active)
CC(C)CC(=O)Nc1n[nH]c2c1CN(C(=O)C1CCN(C)CC1)C2(C)C	57.8%	19.2%	–	49.2%	54.2%	39.8%	7.55% (active)	7.27% (active)	4.42% (active)
COc1cccc(Nc2ncnn3ccc(CN4CC[C@@H](N)[C@H](O)C4)c23)c1	23.8%	18.9%	-34.3% (active)	-35.3% (active)	2.8% (active)	-13.5% (active)	-38.1% (active)	–	17.6%
Cc1[nH]c(/C=C2\C(=O)Nc3ccc(F)cc32)c(C)c1C(=O)NC[C@H](O)CN1CCOCC1	44.9%	27.6%	-1.44% (active)	50.1%	23.8%	4.97% (active)	30.5%	33%	15.7%
COC(=O)c1ccc2c(C(=Nc3ccc(N(C)C(=O)CN4CCN(C)CC4)cc3)c3ccccc3)c(O)[nH]c2c1	94%	44.8%	9.57% (active)	46.5%	48.8%	51.8%	21.7%	–	50.5%
CCS(=O)(=O)N1CCN(c2ccc(Nc3ncc(C(N)=O)c(NC4CC4)n3)cc2)CC1	91.6%	62.8%	52.9%	87.3%	85.1%	97.6%	95.6%	–	51.7%
N[C@@H]1CCCN(c2c(/C=C3\SC(=O)NC3=O)cccc2-c2ccccc2)C1	62.6%	65%	31.9%	78.6%	73.2%	73.6%	75%	–	31.1%
CC/C(=C(/c1ccc(Cl)cc1)c1ccc(OCCN2CCCCC2)cc1)c1ccc(Cl)cc1	57.4%	76.5%	58.8%	90.8%	91.2%	74.4%	94%	–	69.2%
COc1cc(OC)c(/C=C/S(=O)(=O)Cc2ccc(OC)c(NCC(=O)O)c2)c(OC)c1	27.3%	34%	36.3%	49.7%	30.2%	18.2%	-4.03% (active)	–	14.5%
CN1CCN(c2ccc(C(=O)Nc3n[nH]c4ccc(Cc5cc(F)cc(F)c5)cc34)c(NC3CCOCC3)c2)CC1	8.7% (active)	-6.17% (active)	–	-5.76% (active)	-7.72% (active)	-80.7% (active)	-54.8% (active)	1.8% (active)	-20.4% (active)
CN1C/C=C\CCOc2cccc(c2)-c2ccnc(n2)Nc2cccc(c2)C1	-14.7% (active)	-41.5% (active)	-79.3% (active)	-53.2% (active)	-37.9% (active)	-87.9% (active)	-77.8% (active)	–	-20% (active)
O=C(c1ccc(/C=C/c2n[nH]c3ccccc23)cc1)N1CCNCC1	71%	22.5%	–	53%	36.5%	11.7%	37.9%	53.2%	19.9%
Cc1cc(Nc2cc(N3CCN(C)CC3)nc(Sc3ccc(NC(=O)C4CC4)cc3)n2)n[nH]1	76.6%	33.4%	22.3%	38.8%	42.4%	31.8%	-16% (active)	–	26%
Cc1ccc(NC(=O)c2ccc(CN3CC[C@H](N(C)C)C3)c(C(F)(F)F)c2)cc1Nc1nccc(-c2cncnc2)n1	15.3%	-32.6% (active)	-61.3% (active)	-30.1% (active)	1.22% (active)	6.85% (active)	-59.9% (active)	–	-4.64% (active)
CCN1CCN(Cc2ccc(Cc3ncc(F)c(-c4cc(F)c5nc(C)n(C(C)C)c5c4)n3)nc2)CC1	59.6%	48.9%	11.8%	35.1%	27.3%	24%	34.5%	22.3%	13.4%
O=C(Nc1cccc([N+](=O)[O-])c1)c1ccc(Cl)c(Cl)c1	66.4%	67.9%	95.4%	49.9%	49.8%	86.4%	79.9%	82.7%	85.9%
CN1CC[C@H](c2c(O)cc(O)c3c(=O)cc(-c4ccccc4Cl)oc23)[C@H](O)C1	0.266% (active)	10.4%	-14.1% (active)	-0.739% (active)	4.43% (active)	10.1%	-54.2% (active)	–	1.35% (active)
COc1cc2c(Oc3ccc4[nH]c(C)cc4c3F)ncnc2cc1OCCCN1CCCC1	95.4%	91.9%	45.3%	90.8%	68.2%	58.9%	2.51% (active)	106%	62.9%
CN(c1ncccc1CNc1nc(Nc2ccc3c(c2)CC(=O)N3)ncc1C(F)(F)F)S(C)(=O)=O	8.69% (active)	9.55% (active)	–	0.859% (active)	-0.448% (active)	12.1%	-16.6% (active)	3.5% (active)	0.451% (active)
COCC(=O)NC/C=C/c1ccc2ncnc(Nc3ccc(Oc4ccc(C)nc4)c(C)c3)c2c1	38.9%	34.9%	16.8%	5.8% (active)	16.1%	18.6%	24.6%	79.2%	29.3%
Cc1nc2ccc(-n3ncc(C(=O)c4cc5ccccc5[nH]4)c3N)cc2[nH]1	63.9%	61.2%	–	71.3%	49.8%	62.2%	8.03% (active)	43.8%	25.1%
